Assay outcomes from PubChem.
MEKK2 WT-MEK5 = raises or lowers MEK5 binding to wildtype human MEKK2 PB1 domain; binding response (% of control), % at 10 µM; bead flow cytometry, Alexa488-MEK5 binding to MEKK2 WT; actives lie on both sides; Q9Y2U5; actives 1.1% (n = 290,000); in the data active means binding response below about 67% or above about 130%
ABCB6 inh 2 = inhibitors of human ABC transporter ABCB6; actives 0.19% (n = 360,000); Q9NP58; K562-ABCB6 porphyrin accumulation, flow cytometry, 1 h; stronger effect = lower value; fluorescence ratio to DMSO, % at 10 µM;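 active means fluorescence ratio to DMSO below 75%, the collection mean minus 3 SD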;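 further: signal is porphyrin accumulated inside mitochondria; lower ratio means ABCB6 inhibition with less porphyrin fluorescence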
MEKK2mut PB1 HTS = signal of MEK5 binding to mutant human MEKK2 PB1 domain; bead flow cytometry, Alexa488-MEK5 binding to MEKK2 mutant; percent response, % at 10 µM; actives 0.35% (n = 290,000); in the data active means percent response above about 24%, passing the limit was not always enough
MEKK3 PB1 HTS = raises or lowers MEK5 binding to the human MEKK3 PB1 domain; Q99759; bead-based flow cytometry, Alexa488-MEK5 binding to MEKK3; actives lie on both sides; 0 = blocked by unlabeled MEK5, 100 = vehicle; binding response (% of control), % at 10 µM; actives 1.4% (n = 290,000);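 active means binding response more than 3 SD above or below the average of its plate-row segment, actives on both sides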;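 further: Alexa488 bead fluorescence after subtracting the streptavidin-only scavenger bead signal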
Target sequence (Q99759 whole entry, looked up, the tested form may be a part): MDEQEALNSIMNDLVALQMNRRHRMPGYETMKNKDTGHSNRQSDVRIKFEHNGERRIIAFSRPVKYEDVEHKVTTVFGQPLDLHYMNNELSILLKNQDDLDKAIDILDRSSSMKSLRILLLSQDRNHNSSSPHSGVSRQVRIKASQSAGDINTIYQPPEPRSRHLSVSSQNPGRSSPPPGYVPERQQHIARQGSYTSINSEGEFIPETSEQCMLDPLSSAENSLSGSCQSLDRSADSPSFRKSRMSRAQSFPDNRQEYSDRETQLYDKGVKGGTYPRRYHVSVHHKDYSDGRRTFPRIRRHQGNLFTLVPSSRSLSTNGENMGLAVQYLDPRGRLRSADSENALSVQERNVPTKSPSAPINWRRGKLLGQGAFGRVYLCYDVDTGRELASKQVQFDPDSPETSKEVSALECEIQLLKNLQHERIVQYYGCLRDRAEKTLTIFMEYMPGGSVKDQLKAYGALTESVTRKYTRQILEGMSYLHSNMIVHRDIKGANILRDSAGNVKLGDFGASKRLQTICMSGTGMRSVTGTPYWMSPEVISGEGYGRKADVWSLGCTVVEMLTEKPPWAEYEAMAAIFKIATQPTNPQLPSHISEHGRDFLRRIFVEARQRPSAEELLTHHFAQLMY
CRFR2-BP ag = agonists of human CRF-binding protein/CRF-R2 receptor complex; HEK293 CRF-R2/CRF-BP, calcium dye fluorescence (FLIPR); percent of saturating CRF peptide response; activation, % at 13.2 µM; actives 0.46% (n = 350,000); AID 588473;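 active means activation of at least 50%, plus an integration ratio under a set limit after plate pattern correction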
CRFBP-R2 block = CRF-BP/CRF-R2 complex antagonism. actives 0.59% (n = 350,000). AID 588475. HEK293 CRF-R2/CRF-BP, CRF-induced calcium fluorescence. inhibition, % at 11.8 µM;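 active means inhibition of the ligand-induced calcium signal above about 50% at the single tested concentration, limit read from the data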
ABCB6 blocker 1 = blocks the human ABCB6 transporter; shares compounds with ABCB6 inh 2; K562-ABCB6 porphyrin accumulation, flow cytometry, 1 h; stronger effect = lower value; ratio response (% of DMSO), % at 10 µM; 700 tested, under 10 active;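 active means repeat-averaged ratio response below 75% of DMSO, the collection mean minus 3 SD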;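 further: median porphyrin fluorescence at 575 nm with 488 nm excitation from mitochondria; lower ratio means less porphyrin signal so ABCB6 inhibition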
Each line names hits and unclear results; the compound was inactive in the other large screens (follow-up assays come after a bar, where shown). This is a sample that favours compounds with a hit; in the whole collection about 2.9% have one here.

Cc1nc2c(C(=O)NCc3ccco3)cnn2c(C)c1Cc1ccc(F)cc1Cl	ABCB6 inh 2 72 | ABCB6 blocker 1 inactive
O=C(Cc1ccccc1)NNC(=S)Nc1ccc(Cl)cc1	none
CCOC(=O)C1(C(=O)OCC)CCN(S(=O)(=O)c2ccccc2)CC1	CRFBP-R2 block 69.3 (no result: MEKK2 WT-MEK5, MEKK2mut PB1 HTS, MEKK3 PB1 HTS) | ABCB6 blocker 1 inactive
COC(=O)c1ccc(CNC(=O)COc2ccccc2Br)o1	ABCB6 inh 2 32 | ABCB6 blocker 1 inactive
Cc1cccc(Cc2c(C)nc3c(C(=O)NCc4ccco4)cnn3c2C)c1	none | ABCB6 blocker 1 inactive
N#CC(c1nc2ccccc2nc1N1CCCC1)S(=O)(=O)c1ccccc1 (stereo not given)	none
Cc1ccc(C(=O)Nc2cc(C)nn2CCC#N)cc1	ABCB6 inh 2 74 | ABCB6 blocker 1 inactive
O=C(CCNS(=O)(=O)c1ccc(Br)cc1)NC1CCCCC1	none
